# Inconclusive results are not listed. Where a call stands in place of a potency, no number is given. Activity calls are given as the source filed them. Calls come from the whole dose curve; as a rule, active = well fitted cell-killing curve with a large enough effect in the repeat runs; inconclusive = weak or mixed curves, or effect the other way; inactive = no such curve, though single readings can be large or run the other way.
# Assay: qHTS assay to identify small molecule antagonists of the progesterone receptor (PR) signaling pathway - cell viability counter screen (AID 1346798); note: nearly all actives have a fitted effect of over 50% in size
# Conditions: PR-UAS-bla HEK293T viability, CellTiter-Glo luminescence, 16 h; series mostly up to 92.4 µM; activity change, negative = cytotoxicity: at the top concentration
# Summary of the method: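 Luminescence readout (CellTiter-Glo, 30 min, RT) of viability in PR-UAS-bla HEK293T cells exposed to compound and R5020 agonist for 16 hr at 37C, 5% CO2; run in the same wells as the beta-lactamase reporter read.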
# Potency is the fitted concentration of half-maximal effect.
Compound,Potency,"activity change, negative = cytotoxicity"
O=c1[nH]c(=O)n([C@H]2CCCO2)cc1F,inactive,
C=CCNC(N)=S,,-0.0376% [at 42.5 µM] (inactive)
c1ccc2c(c1)ccc1ccccc12,inactive,
CC(=O)OCC(=O)[C@@]12N=C(C)O[C@@H]1C[C@H]1[C@@H]3CCC4=CC(=O)C=C[C@]4(C)[C@H]3[C@@H](O)C[C@@]12C,,-5.39% [at 42.5 µM] (inactive)
Cc1ccc2oc(=O)ccc2c1,inactive,
CCC(O)OC(O)CC (stereo not drawn),inactive,
O=C(O)c1ccc(C(=O)O)cc1,inactive,
CCCCCCCCCCCCc1ccccc1,inactive,
CCCCCC1=CCCC1=O,inactive,
CCCCC(CC)COC(=O)CCCCC(=O)OCC(CC)CCCC (stereo not drawn),inactive,
CCCCCC(N)=O,inactive,
CC(=O)c1ccccc1,inactive,
CSCCC=O,,-9.77% (inactive)
Cc1ccc(N(C)C)cc1,inactive,
CCCCCCCC(=O)OC,inactive,
CCc1cccc(C)c1N,inactive,
OCC(CO)(CBr)CBr,inactive,
CC[C@H](C)C(=O)O[C@H]1C[C@@H](C)C=C2C=C[C@H](C)[C@H](CC[C@@H]3C[C@@H](O)CC(=O)O3)[C@H]21,62 µM (active),
CN(C)CCCN,inactive,

Compound,Potency,"activity change, negative = cytotoxicity"
O=S1(=O)CC=CC1,inactive,
CC(C)(C)[C@@H](O)[C@@H](Cc1ccc(Cl)cc1)n1cncn1,,15.1% (inactive)
C#CCN(C)Cc1ccccc1,inactive,
C[Si](O[Si](C)(C)C)O[Si](C)(C)C,inactive,
Oc1cccc2ccccc12,inactive,
CCCCCC/C(C=O)=C\c1ccccc1,inactive,
CCCCCCCCCCCCCCO,inactive,
Nc1cc([N+](=O)[O-])ccc1O,inactive,
O=C(O)c1cc(O)c(O)c(O)c1,,0.331% [at 42.5 µM] (inactive)
O=C(O)c1ccc2c(c1)C(=O)OC2=O,inactive,
O=C(Oc1ccccc1)c1ccccc1,inactive,
OC[C@H]1O[C@@](CO)(O[C@H]2O[C@H](CO)[C@@H](O)[C@H](O)[C@H]2O)[C@@H](O)[C@@H]1O,inactive,
O=c1[nH]c(=O)n([C@H]2C[C@H](O)[C@@H](CO)O2)cc1Br,inactive,
CC(=O)CC(=O)Nc1ccccc1C,inactive,
Fc1ccc(Br)cc1,inactive,
CC(c1cc2ccccc2s1)N(O)C(N)=O (stereo not drawn),inactive,
C=CCOC(=O)c1ccccc1C(=O)OCC=C,inactive,
CC1CCC(C(C)C)C(O)C1 (stereo not drawn),inactive,
Cc1cccnc1,inactive,

# Reference: PubChem BioAssay (Tox21)
